Assay [1] concerns the target Cellular tumor antigen p53 (Homo sapiens) (UniProt P04637). The experiment in a line: Primary qHTS for small molecule compounds that upregulate eGFP-tagged delta133p53alpha (in N-terminal) cells. (AID 2060322). Further: nearly all actives have a fitted effect of over 75% in size. Further: potency means the concentration at half of the fitted maximal effect.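 On activation: series mostly up to about 56 µM; 0% = DMSO vehicle and 100% = reference activator.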 Particulars: NCI-H358 eGFP-delta133p53alpha fluorescence, 24 h; activation: hits give high values. In outline:
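NCI-H358 cells pre-induced 24 h with 10 ng/ml doxycycline to express N-terminal eGFP-delta133p53alpha, then dosed 24 h at 37C without doxycycline; fixed, Hoechst-stained, GFP intensity by laser scanning cytometry, normalized to DMSO (0%) and 57.5 uM 5-azacytidine (100%).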
A general note: In qHTS, concentration-response curves come from the screen itself.

Assay [2] addresses Aldehyde dehydrogenase, mitochondrial (Homo sapiens) (UniProt P05091). Put plainly: qHTS for Inhibitors of the Aldehyde Dehydrogenase Family (ALDH2) Confirmatory screens (AID 2061303; active means well fitted inhibition curve with a large enough effect; title and protocol of this record describe different tests; further: nearly all actives have a fitted effect of over 45% in size; further: potency means the concentration at half of the fitted maximal effect).
A short description of assay [3]: qHTS for Inhibitors of the Aldehyde Dehydrogenase Family (ALDH1A2, ALDH1A3, ALDH2, ALDH3A1) (AID 2061307). Further: nearly all actives have a fitted effect of over 50% in size. On Potency: test system not described further here; potency means the concentration at half of the fitted maximal effect.
The target of assay [4] is Aldehyde dehydrogenase, mitochondrial (Homo sapiens) (UniProt P05091). Put plainly: qHTS for Inhibitors of the Aldehyde Dehydrogenase Family (ALDH2) Primary screen (AID 2061308). Further: nearly all actives have a fitted effect of over 55% in size. Further: potency means the concentration at half of the fitted maximal effect.
Assay [5] deals with Retinaldehyde dehydrogenase 3 (Homo sapiens) (UniProt P47895). Put plainly: qHTS for Inhibitors of the Aldehyde Dehydrogenase Family (ALDH1A3) Validation screen (AID 2061312). Further: nearly all actives have a fitted effect of over 45% in size. Further: potency means the concentration at half of the fitted maximal effect.
For assay [6], the target named is Retinal dehydrogenase 2 (Homo sapiens) (UniProt O94788). The experiment in a line: qHTS for Inhibitors of the Aldehyde Dehydrogenase Family (ALDH1A2) Confirmation screens (AID 2061314). Further: nearly all actives have a fitted effect of over 65% in size. Further: potency means the concentration at half of the fitted maximal effect.
For assay [7], the target named is Aldehyde dehydrogenase 1A1 (Homo sapiens) (UniProt P00352). The experiment in a line: qHTS for Inhibitors of the Aldehyde Dehydrogenase Family (ALDH1A1) Confirmatory screens (AID 2061316). Further: nearly all actives have a fitted effect of over 65% in size. Further: potency means the concentration at half of the fitted maximal effect.
Assay [8] addresses Retinaldehyde dehydrogenase 3 (Homo sapiens) (UniProt P47895). Put plainly: qHTS for Inhibitors of the Aldehyde Dehydrogenase Family (ALDH1A3) Confirmatory screens (AID 2061311). Further: nearly all actives have a fitted effect of over 60% in size. Further: potency means the concentration at half of the fitted maximal effect.
The target is the same in assay [9]. The experiment in a line: qHTS for Inhibitors of the Aldehyde Dehydrogenase Family (ALDH1A3) Primary screen (AID 2061315).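 Further: plate controls were DMSO vehicle for no effect and reference inhibitor for full effect.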
Assay [10] is described as follows: BET inhibitor-based combinations targeting novel dependencies in MECOM-rearranged (r) AML: SET-2 cell line (AID 2202231).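 Further: plate controls were DMSO treated cells for no effect and wells without cells for full effect; nearly all actives have a fitted effect of over 35% in size.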 The settings on record: SET-2 AML cells viability, CellTiter-Glo luminescence, 48 h; viability: hits give low values, series mostly up to about 46 µM. The method, boiled down:
(§1)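 500 cells/well; 11-pt dose curve; 48 h, standard incubator; CellTiter-Glo luminescence after 15 min RT; DMSO/empty-well normalization; AUC plus Z-AUC (mean-centered within each line).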
For orientation: Cellular ATP, detected with luciferase, serves as a proxy for viable cell number.

A short description of assay [11]: BET inhibitor-based combinations targeting novel dependencies in MECOM-rearranged (r) AML: OCI-AML3 cell line (AID 2202232). Further: nearly all actives have a fitted effect of over 35% in size. Further: potency means the concentration at half of the fitted maximal effect. The settings on record: Potency: OCI-AML3 viability. In outline:
as §1

The nature of assay [12]: BET inhibitor-based combinations targeting novel dependencies in MECOM-rearranged (r) AML: HNT-34 cell line (AID 2202234). Further: nearly all actives have a fitted effect of over 35% in size. Further: potency means the concentration at half of the fitted maximal effect. In outline: (§2)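 Cells were plated at 500 per well and exposed to each drug across an 11-point dose range for 48 hr at standard incubator conditions. Viability was read by CellTiter-Glo luminescence, and activity was expressed as AUC and per-cell-line Z-transformed AUC.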

The nature of assay [13]: BET inhibitor-based combinations targeting novel dependencies in MECOM-rearranged (r) AML: UCSD-AML1 cell line (AID 2202235). Further: nearly all actives have a fitted effect of over 40% in size. Further: potency means the concentration at half of the fitted maximal effect. The method, boiled down:
as §2

Assay [14] in a line: BET inhibitor-based combinations targeting novel dependencies in MECOM-rearranged (r) AML: AML-191 cell line (AID 2202236; further: nearly all actives have a fitted effect of over 35% in size; further: potency means the concentration at half of the fitted maximal effect). The method, boiled down:
as §1

Assay [15] can be described thus: BET inhibitor-based combinations targeting novel dependencies in MECOM-rearranged (r) AML: AML-194 cell line (AID 2202237; further: nearly all actives have a fitted effect of over 40% in size; further: potency means the concentration at half of the fitted maximal effect). The method, boiled down:
as §1

Assay [16] can be described thus: BET inhibitor-based combinations targeting novel dependencies in MECOM-rearranged (r) AML: MV-4-11 cell line (AID 2202233). Further: potency means the concentration at half of the fitted maximal effect; nearly all actives have a fitted effect of over 45% in size. In outline:
as §2

Where “and” joins values, the source holds several entries; their conditions need not be identical. Equal entries are not always repeated. Inconclusive results are not listed. Unmarked numbers belong to inactive results. Calls of active or inactive are those of the source. Unless noted, the call rests on the fitted dose curve; in most records, active means well fitted curve in the direction sought with a large enough effect; inconclusive means small, poorly fitted or top-dose-only effect, or another doubt; inactive means no such curve, though single readings can be large; an effect the other way counts as inactive or inconclusive.

Sequence of Cellular tumor antigen p53 (Homo sapiens) (P04637 whole entry, looked up): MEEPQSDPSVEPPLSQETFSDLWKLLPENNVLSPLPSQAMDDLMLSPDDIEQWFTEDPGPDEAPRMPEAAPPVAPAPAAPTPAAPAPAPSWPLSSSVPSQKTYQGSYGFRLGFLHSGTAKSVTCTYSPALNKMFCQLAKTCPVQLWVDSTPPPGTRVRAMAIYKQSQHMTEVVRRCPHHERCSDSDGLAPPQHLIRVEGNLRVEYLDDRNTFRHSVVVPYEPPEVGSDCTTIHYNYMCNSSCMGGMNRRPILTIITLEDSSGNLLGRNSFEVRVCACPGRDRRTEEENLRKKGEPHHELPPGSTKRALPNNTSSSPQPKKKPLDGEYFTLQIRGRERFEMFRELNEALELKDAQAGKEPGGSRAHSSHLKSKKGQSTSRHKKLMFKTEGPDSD

Consider `CCOc1ccc2ccccc2c1C(=O)N[C@@H]1C(=O)N2[C@@H]1SC(C)(C)[C@@H]2C(=O)O`, for which the activation in assay [1] was 5.08% and -4.77%. Moreover, the Potency result in assay [2], in [3], in assay [4], in assay [5], in assay [6] and in assay [7] was “inactive” throughout.
Consider `C=C1CC23CC1CCC2C12OC(=O)C(C)(CCC1O)C2C3C(=O)O` (stereo not given), for which the activation in assay [1] was 21.4%. For the same compound, the Potency entry in [2], in assay [3], in assay [4] and in assay [6] was “inactive” throughout.
As for `OC[C@@]1(O)CO[C@@H](OC[C@H]2O[C@@H](Oc3ccccc3)[C@H](O)[C@@H](O)[C@@H]2O)[C@@H]1O`, the activation in [1] is -3.82%. The Potency entry in assay [2], in assay [3], in assay [4], in [6] and in assay [7] was “inactive” throughout.
For `COc1cc(C(O)C2COC(c3ccc(OC4OC(CO)C(O)C(O)C4O)c(OC)c3)C2CO)ccc1O` (stereo not given), the activation in assay [1] is -10.7%. The Potency result in assay [2], in assay [3], in assay [4] and in [7] was “inactive” throughout.
On to `CN(C)c1ccc(C2O[C@@H](c3ccccc3)C[C@H](c3ccccc3)O2)cc1` (stereo not given in full), for which, in [1], the activation was -3.34%. The Potency in assay [2] was 3.55 µM (active); in assay [3], 3.57 µM (active); in assay [8], 3.55 µM (active); in [5], 44.7 µM (active); in assay [6], 10 µM (active); in assay [7], 10 µM (active).
With `S=C(c1ccc(-c2ccc(Cl)c(Cl)c2)o1)N1CCCCC1`, the activation in assay [1] is -7.64%. In addition, the Potency in [2] is 2.83 µM (active); in assay [3], 12.7 µM (active); in assay [4] it was 22.4 µM (active); in assay [7], 5.04 µM (active). For the same compound, the Potency result in [5] and in [9] was “inactive” throughout.
Turning to `NC1(c2ccc(NC(=O)c3ccnc(-c4cc(C(=O)O)ccn4)c3)cc2)CC1`, the activation in [1] was 15.7%. Moreover, the Potency result in assay [2], in assay [3], in [4] and in assay [9] was “inactive” throughout.
On to `C=C(C)C(=O)O[C@H]1[C@H]2C(=C)C(=O)O[C@@H]2/C=C(\CO)CC/C=C(/C=O)[C@@H]1O`, for which the activation in assay [1] is -6.11%. The Potency entry in assay [2], in assay [3], in [4] and in assay [6] was “inactive” in each case.
In the case of `CN(C)c1cccc(-c2c3c(=O)n(-c4ccccc4Cl)[nH]c3cc(=O)n2C)c1`, the activation in assay [1] was 5.36% and -13.4%. For the same compound, the Potency entry in assay [2], in assay [3], in [4], in [6], in [11] and in [12] was “inactive” each time. Further, the Potency entry in assay [13], in assay [14] and in [15] was “inactive” each time. The viability (usually a read-out of living cells in per cent, often relative to untreated cells) in assay [10] is 110%.
Take `CN1CCN(C2=Nc3ccccc3Nc3ccc(O)cc32)CC1`: in assay [1], the activation is 1.91%. In addition, the Potency entry in [2], in [3], in assay [4], in assay [5], in assay [6] and in [7] was “inactive” in each case.
In the case of `C=C1CC[C@H]2[C@@](C)(CCC(OC3OC(CO)C(O)C(O)C3O)[C@@]2(C)CO)C1C(=O)CC1=CCOC1=O` (stereo not given in full), in assay [1], the activation is -1.53%. Further, the Potency entry in assay [2], in [3], in assay [4] and in assay [6] was “inactive” in each case.
Take `Cc1ncc(-c2ccnc(Nc3ccc(S(C)(=O)=O)cc3)n2)n1C(C)C`: the Potency in assay [1] was 3.06 µM (active) and 2.69 µM (active); in [3], 11.3 µM (active); in assay [11] it was 2.35 µM (active); in assay [16], 0.59 µM (active); in assay [12], 1.48 µM (active); in [13], 1.32 µM (active). In addition, the Potency in assay [14] was 1.18 µM (active); in assay [15] it was 1.86 µM (active). The Potency result in [2], in [4], in assay [9] and in assay [7] was “inactive” throughout.
As to `CC1(C)[C@H](C(=O)O)N2C(=O)C[C@H]2S1(=O)=O`, the activation in [1] was -10% and -6.44% and -12.3%. Also, the Potency entry in assay [2], in [3], in [4], in [6], in assay [9] and in assay [7] was “inactive” throughout.
On to `Cc1cc2ncc(C(=O)NCC(C)(C)NCC(=O)N3CCC[C@H]3C#N)cn2n1`, for which the activation in [1] was -6.33%. In addition, the Potency result in assay [2], in [3], in assay [8] and in [6] was “inactive” throughout.
With `Cc1nc2c(C#N)c[nH]n2c(=O)c1C(C)C`, the activation in assay [1] was 23.5%. Further, the Potency result in assay [2], in assay [3], in assay [4], in assay [6], in assay [9] and in [7] was “inactive” in each case.
With `Cc1nc(N=Nc2cc(S(=O)(=O)O)c3cc([N+](=O)[O-])cc(S(=O)(=O)O)c3c2)c(COP(=O)(O)O)c(C=O)c1O`, the activation in assay [1] was -72.9%. The Potency result in [2], in assay [3], in assay [5], in assay [6] and in assay [7] was “inactive” throughout. Further, the Potency in assay [8] was 22.5 µM (active).
`C/C=C1\[C@H](O[C@@H]2O[C@H](CO)[C@@H](O)[C@H](O)[C@H]2O)OC=C(C(=O)OC)[C@H]1CC(=O)OC[C@H]1O[C@@H](OCCc2ccc(O)cc2)[C@H](O)[C@@H](O)[C@@H]1O`: the activation in assay [1] was -1.53%. Further, the Potency result in assay [2], in assay [3], in assay [4] and in [6] was “inactive” each time.
For `O=C(OCC1=C[C@@H](O)[C@@H]2C=CO[C@@H](O[C@@H]3O[C@H](CO)[C@@H](O)[C@H](O)[C@H]3O)[C@H]12)c1ccc(O)cc1`, the activation in assay [1] is 3.57%. Also, the Potency entry in assay [2], in assay [3], in assay [4], in assay [6] and in assay [9] was “inactive” each time.
`C[C@@H]1CN(Cc2ncccn2)C[C@H]1c1nc2c(cnn2C2CCOCC2)c(=O)[nH]1`: the activation in [1] is 0.955%. The Potency entry in assay [2], in assay [3], in assay [8], in assay [5], in [6] and in assay [9] was “inactive” throughout.
Regarding `CC(C)(Cc1ccccc1)NCC(O)c1ccc(O)c(NS(C)(=O)=O)c1` (stereo not given), the activation in [1] is -0.955%. The Potency result in [2], in [3], in assay [4], in assay [5], in assay [6] and in assay [7] was “inactive” in each case.
Turning to `O=C(CN1C2=NCCN2c2ccccc21)c1ccc(-c2ccccc2)cc1`, the activation in assay [1] was 7.16%. Further, the values for the Potency in assay [2], in assay [3] and in assay [8] were 3.57 µM (active), 3.57 µM (active) and 31.6 µM (active), respectively. Further, the Potency entry in assay [5], in [6] and in assay [9] was “inactive” in each case.

For the origin of these results see PubChem BioAssay (NCATS).
